# Laboratory results: ChEMBL document CHEMBL3988442, “University of Dundee, Small-Polar-MMV Screening Library” (2021)
# The whole screen tested about 69,000 compounds, of which about 1,000 (1.4%) showed an effect of 50% or more. This excerpt belongs to a sample that is enriched for strong results.
# Test system: Leishmania donovani
# Assay: Leishmania intramacrophage assay
# Assay type: functional, organism-based
# Parameters: scale not given: in the data most compounds retested in dose-response had high values
smiles,measurement,setting,value
CCOCCCC(=O)Nc1[nH]nc(-c2ccncc2)c1C,Percent Effect,"30.3 µM, […]",25.28%
CC(C)(O)C1CCN(C(=O)Nc2nc(-c3ccccc3)ns2)CC1,Percent Effect,"30 µM, 30.03 µM",46.85%
CC(C)(CO)CCCNC(=O)N1CCc2c(F)ccc(F)c2C1,Percent Effect,"30.3 µM, […]",-32.7%
COc1cc(N2CC[C@H](O)[C@@H]2Cc2cnn(C)c2)ncn1,Percent Effect,"30 µM, 30.03 µM",12.89%
COc1ccccc1C(=O)N1C[C@@H]2CCCCN(CC(N)=O)[C@@H]2C1,Percent Effect,"30.3 µM, […]",-33.88%
O=C(Nc1ccccn1)N(CCO)Cc1ccccc1Br,Percent Effect,30 µM,5.548%
CN1CCN(Cc2ccc(-c3ccc(C(N)=O)cc3)nc2)CC1,Percent Effect,"30.3 µM, […]",77.28%
CN1CCN(Cc2ccc(-c3ccc(-c4ccn[nH]4)cc3)nc2)CC1,Percent Effect,"30.3 µM, […]",8.288%
CN1CCN(Cc2ccc(-c3ccc4[nH]ccc4c3)nc2)CC1,Percent Effect,"30.3 µM, […]",-38.55%
CS(=O)(=O)N1CC[C@H]2OCC[C@@]2(C(=O)NCc2ccccn2)C1.O=C(O)C(F)(F)F,Percent Effect,"30.3 µM, […]",38.61%
CC(C)N1CC2(CCC1=O)CCN(c1ccnc3ccccc13)CC2,Percent Effect,"30.3 µM, […]",16.36%
CC(C)N1CC2(CCCN(c3ccccn3)C2)CCC1=O (stereo not drawn),Percent Effect,"30.3 µM, […]",24.82%
CC(C)N1CC2(CCCN(c3ccnc4ccccc34)C2)CCC1=O (stereo not drawn),Percent Effect,"30.3 µM, […]",61.79%
CN1CCN(C(=O)c2cccc(S(=O)(=O)NCC3(C)COC3)c2)CC1,Percent Effect,"30.3 µM, […]",33.44%
COc1cc(Cl)c(NCc2c(C)noc2C)cc1OC,Percent Effect,"30.3 µM, […]",14.57%
COC(=O)COc1cc(NCc2c(C)noc2C)c(Cl)cc1C,Percent Effect,"30.3 µM, […]",56.06%
COc1cc(NCc2c(C)noc2C)c(OC)cc1Cl,Percent Effect,"30.3 µM, […]",13.7%
O=C(CCc1nc2cccnc2[nH]1)Nc1ccc2c(c1)NC(=O)CO2,Percent Effect,"30.3 µM, […]",20.44%
CN1C(=O)COc2ccc(NC(=O)CCc3nc4cccnc4[nH]3)cc21,Percent Effect,"30.3 µM, […]",53.55%
CN1C(=O)COc2cc(NC(=O)CCc3nc4cccnc4[nH]3)ccc21,Percent Effect,"30.3 µM, […]",33.08%
O=C(N[C@@H]1CCN(C(=O)c2cc[nH]c2)C[C@H]1O)c1ccccn1,Percent Effect,"30.3 µM, […]",4.682%
CN1CCC(CNC(=O)c2cccc(CN3CCCCCC3)c2)C1 (stereo not drawn),Percent Effect,"30.3 µM, […]",-20.09%
CCC[C@H]1CN(S(C)(=O)=O)C[C@@H]1NC(=O)CCOCC,Percent Effect,"30.3 µM, […]",-29.93%
CCc1ccc(NC(=O)c2n[nH]c(-n3cnnc3)n2)cc1,Percent Effect,"30.3 µM, […]",-23.27%
O=C(Nc1ccccc1)c1n[nH]c(-n2cnnc2)n1,Percent Effect,"30.3 µM, […]",15.16%
Cc1ccc(NC(=O)c2n[nH]c(-n3cnnc3)n2)cc1,Percent Effect,"30.3 µM, […]",53.89%
O=C(NCC(O)(c1ccco1)C1CC1)c1ccccc1F (stereo not drawn),Percent Effect,"30.3 µM, […]",-8.312%
CCCS(=O)(=O)CCN1CCOC(c2ccsc2)C1 (stereo not drawn),Percent Effect,"30.3 µM, […]",22.47%
